Laboratory results published in PubChem BioAssay (NCATS).
Several values for one entry are separate records, joined by “and”; a condition that tells them apart may be missing. Equal entries are not always repeated. Results filed as inconclusive are left out. Activity calls are given as the source filed them. Calls follow the shape of the dose curve; as a rule, active = well fitted curve in the direction sought with a large enough effect; inconclusive = small, poorly fitted or top-dose-only effect, or another doubt; inactive = no such curve, though single readings can be large; an effect the other way counts as inactive or inconclusive. Peptide text beside a SMILES is read from it. * marks the point of attachment. AFC = O=c1cc(C(F)(F)F)c2ccc(N*)cc2o1

What was measured:
[1] = target: Cellular tumor antigen p53 (Homo sapiens) (UniProt P04637); assay: Primary qHTS for small molecule compounds that upregulate eGFP-tagged delta133p53alpha (in N-terminal) cells. (AID 2060322); conditions: NCI-H358 eGFP-delta133p53alpha fluorescence, 24 h; activation: hits give high values;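 also: 0% = DMSO vehicle and 100% = reference activator; nearly all actives have a fitted effect of over 75% in size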
Procedure, shortened: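 NCI-H358 cells pre-induced 24 h with 10 ng/ml doxycycline to express N-terminal eGFP-delta133p53alpha, then dosed 24 h at 37C without doxycycline; fixed, Hoechst-stained, GFP intensity by laser scanning cytometry, normalized to DMSO (0%) and 57.5 uM 5-azacytidine (100%).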

[2] = target: Aldehyde dehydrogenase, mitochondrial (Homo sapiens) (UniProt P05091); assay: qHTS for Inhibitors of the Aldehyde Dehydrogenase Family (ALDH2) Primary screen (AID 2061308); conditions: ALDH2 enzyme inhibition qHTS, 1536-well; series mostly up to 56 µM;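 also: plate controls were vehicle for no effect and reference inhibitor for full effect; nearly all actives have a fitted effect of over 55% in size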
[3] = target: Retinaldehyde dehydrogenase 3 (Homo sapiens) (UniProt P47895); assay: qHTS for Inhibitors of the Aldehyde Dehydrogenase Family (ALDH1A3) Primary screen (AID 2061315); conditions: ALDH inhibition qHTS; series mostly up to 56 µM;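 also: plate controls were DMSO vehicle for no effect and reference inhibitor for full effect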

Sequence of Cellular tumor antigen p53 (Homo sapiens) (P04637 whole entry, looked up): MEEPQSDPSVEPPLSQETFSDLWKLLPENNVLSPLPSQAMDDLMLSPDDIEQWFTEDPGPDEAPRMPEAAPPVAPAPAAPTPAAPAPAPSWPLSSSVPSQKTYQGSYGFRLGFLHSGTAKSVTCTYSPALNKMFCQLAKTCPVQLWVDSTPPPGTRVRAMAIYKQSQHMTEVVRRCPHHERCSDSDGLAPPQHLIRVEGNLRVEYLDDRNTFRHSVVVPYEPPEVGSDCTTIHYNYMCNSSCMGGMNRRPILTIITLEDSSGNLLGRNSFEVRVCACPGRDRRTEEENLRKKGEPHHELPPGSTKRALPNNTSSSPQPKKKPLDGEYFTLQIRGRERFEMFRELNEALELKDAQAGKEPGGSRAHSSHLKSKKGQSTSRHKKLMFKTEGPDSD

COC(=O)[C@]1(C)CCC[C@@]2(C)[C@@H]3CC[C@@H]4C[C@@]3(CC[C@@H]21)C[C@H]4C(=O)O
inactive: activation [1] -17.6% | Potency [2] | Potency [3]

CC(=O)N[C@@H](CC(C)C)C(=O)N[C@@H](CCC(=O)O)C(=O)N[C@@H](CCC(=O)O)C(=O)N[C@@H](CC(=O)O)C(=O)Nc1ccc2c(C(F)(F)F)cc(=O)oc2c1 (Ac-LEED-{AFC})
inactive: activation [1] 2.33% | Potency [2] | Potency [3]

COC(=O)C1=CO[C@@H](O[C@@H]2O[C@H](CO)[C@@H](O)[C@H](O)[C@H]2O)/C(=C\CO)[C@@H]1CC(=O)OCCc1ccc(O)cc1
inactive: activation [1] -20.6% | Potency [2] | Potency [3]

Fc1ccc(-c2c3cccc(C(F)(F)F)c3nn2Cc2ccc(F)cc2Cl)cc1
inactive: activation [1] -8.11% | Potency [2] | Potency [3]

CC1(C)CC[C@]23CO[C@@]4(CCC5[C@@]6(C)CC[C@H](O[C@@H]7OC[C@H](O[C@@H]8O[C@H](CO)[C@@H](O)[C@H](O)[C@H]8O[C@@H]8OC[C@@H](O)[C@H](O)[C@H]8O)[C@H](O)[C@H]7O)[C@@](C)(CO)C6CC[C@@]5(C)[C@]4(C)CC2=O)[C@@H]3C1 (stereo partly specified)
inactive: activation [1] 18.3% | Potency [2] | Potency [3]

CCc1cc(CC[C@]2(C3CCCC3)CC(O)=C(Cc3nc4nc(C)cc(C)n4n3)C(=O)O2)cc(CC)n1
inactive: activation [1] -29.5% | Potency [2] | Potency [3]

C[C@@H]1C[C@H](C)CN(CCC(=O)Nc2ccc(Br)cc2)C1
inactive: activation [1] 13.4% | Potency [2] | Potency [3]

CC(=O)NC(Cc1ccccc1)C(=O)O (stereo unspecified)
inactive: activation [1] 1.67% and 0% | Potency [2] | Potency [3]

CC1=CC(=O)OC(C)(CC(C)(O)C(=O)O)C1 (stereo unspecified)
inactive: activation [1] -15.3% | Potency [2] | Potency [3]

CC(=O)O[C@H]1C[C@@H]2[C@]3(CC[C@]4(C)[C@@H](C5(C)CCC(C(C)(C)O)O5)[C@@H](O)C[C@@]24C)C[C@@]32CC[C@H](O[C@@H]3OC[C@@H](O)[C@H](O)[C@H]3O)C(C)(C)[C@H]12 (stereo partly specified)
inactive: activation [1] -4.46% | Potency [2] | Potency [3]

O=C1OC(c2ccc(O)cc2)C(O)=C1Cc1ccccc1 (stereo unspecified)
inactive: activation [1] -3.82% | Potency [2] | Potency [3]

CC(=O)OC1CCC2(C)C(CCC3(C)C2CC=C2C4C(C)C(C)CCC4(C)CCC23C)C1(C)C(=O)O (stereo unspecified)
inactive: activation [1] -6.11% | Potency [2] | Potency [3]

C=C1CO[C@@]2(O[C@H]3CC4C5CC=C6C[C@@H](O)C[C@@H](O[C@@H]7OC[C@H](O)[C@H](O[C@@H]8OC[C@@H](O)[C@H](O)[C@H]8O)[C@H]7O[C@@H]7O[C@@H](C)[C@H](OC(C)=O)[C@@H](OC(C)=O)[C@H]7OC(C)=O)[C@]6(C)C5CC[C@]4(C)[C@@H]3[C@@H]2C)[C@@H](O)[C@H]1OC1OC(C)C(O)C(O)C1O (stereo partly specified)
inactive: activation [1] -6.87% | activity change, negative = inhibition [2] 8.25% [at 11.2 µM] | activity change, negative = inhibition [3] -6.16% [at 11.2 µM]

COc1ccc(-c2ccccc2)cc1NS(=O)(=O)c1cc(Cl)cc(Cl)c1O
inactive: activation [1] -8.33% | Potency [2] | Potency [3]

CC1(C)S[C@@H]2[C@H](NC(=O)[C@H](N)c3ccc(O)cc3)C(=O)N2[C@H]1C(=O)O
inactive: activation [1] -5% | Potency [2] | Potency [3]

COc1ccc(CNCc2cccc3ccccc23)cc1
inactive: activation [1] -2.33% | Potency [2] | Potency [3]

CC1(CCC(=O)O)C(=O)C=CC23CC4CC(OC4(C)C2O)C13 (stereo unspecified)
inactive: activation [1] 6.87% | Potency [2] | Potency [3]

CCOc1ccc(-c2nn3ncccc3c2-c2ccc(S(C)(=O)=O)cc2)cc1
inactive: activation [1] -4.46% | Potency [2] | Potency [3]

CC(O)CO[C@@H]1O[C@H](CO)[C@@H](O)[C@H](O)[C@H]1O (stereo partly specified)
inactive: activation [1] -4.58% | Potency [2] | Potency [3]

O=S(=O)(c1ccc(S(=O)(=O)n2cnc3ccccc32)cc1)N1CCCCCC1
inactive: activation [1] 0.333% | Potency [2] | Potency [3]

C1CCC[C@H]2CCCN3CC[C@@H](CCCCCC[C@@H]4CCCN5CC[C@@H](CC1)O[C@@H]45)O[C@@H]23
inactive: activation [1] -4.33% | activity change, negative = inhibition [2] 3.01% [at 0.092 µM] | activity change, negative = inhibition [3] -7.72% [at 0.092 µM]

C=C1CC2C(C)(CCC(=O)O)C(C(C)(C)O)CCC2(C)C2(C(=O)OC)C(=O)C(C)(O)C(=O)C12C (stereo unspecified)
inactive: activation [1] -21.4% | Potency [2] | Potency [3]
